Shown are actives, neighbours in structure and some others; about 2.3% of the full set was active somewhere.
Rce1 inh: yeast Ras-converting enzyme inhibition | Q03530 | yeast membranes, quenched prenylated peptide cleavage fluorescence | calls only | 290,000 compounds, 0.27% hits | AID 2563;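 active means fall in fluorescence gain of 50% or more versus controls, with final raw signal at or below 3038400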;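 further: plate controls were neutral control wells for no effect and wells lacking membranes for full effect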
Target sequence (Q03530 whole entry, looked up): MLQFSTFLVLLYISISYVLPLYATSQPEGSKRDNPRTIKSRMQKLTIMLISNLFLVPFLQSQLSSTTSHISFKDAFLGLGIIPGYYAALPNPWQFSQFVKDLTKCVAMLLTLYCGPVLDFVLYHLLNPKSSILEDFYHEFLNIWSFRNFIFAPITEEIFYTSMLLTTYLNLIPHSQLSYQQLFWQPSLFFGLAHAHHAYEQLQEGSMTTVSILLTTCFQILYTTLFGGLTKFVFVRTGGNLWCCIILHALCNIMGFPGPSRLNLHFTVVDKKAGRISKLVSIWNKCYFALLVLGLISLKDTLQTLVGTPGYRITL
PfM18AAP inh: PfM18AAP enzyme inhibition; recombinant PfM18AAP, H-Glu-NHMec fluorogenic cleavage; inhibition, % at 7.35 µM; 290,000 compounds, 1.2% hits;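 active means inhibition above the campaign mean inhibition over all tested compounds plus 3 SD, cut at about 28% in these data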;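 further: 0% = plate median of test compound wells and 100% = 2 mM ZnCl2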
Kir21 inh: inhibitors of mouse Kir2.1 inward-rectifier potassium channel. P35561. HEK293-Kir2.1, FluxOR thallium flux fluorescence; active compounds read low. B-score at 10 µM. 310,000 compounds, 0.85% hits. AID 1672;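 active means fluorescence ratio B-score at or below minus 3 SD of library scores, with starting-brightness B-score within 2 SD, cut at about -4.2 in these data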;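 further: channel flux triggered by added potassium and thallium sulfate stimulus; B-score of peak minus minimum fluorescence over baseline after thallium stimulus; more negative B-score means stronger Kir2.1 block with less thallium influx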
FID counter: fluorescent intercalator displacement, NS3 helicase counter-screen; DNA fluorescent intercalator displacement, fluorescence; inhibition, % at 7.9 µM; 290,000 compounds, 0.17% hits; AID 1845; in the data active means inhibition above about 37%;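 further: 0% = vehicle and 100% = reference compound; higher means more ethidium bromide displaced from hairpin DNA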
* = called active by the depositor.

CCCCNC(=S)N(Cc1c(C)noc1C)c1ccccc1 was read as Rce1 inh inactive, PfM18AAP inh -9, Kir21 inh -5.4* and FID counter -28.
Screening CN(C)C(=S)Oc1ccccc1-c1ccccc1OC(=S)N(C)C returned Rce1 inh inactive, PfM18AAP inh 4, Kir21 inh 1.4 and FID counter -29.
Screening Cc1c(Br)c(O)c(Br)c(O)c1/C=N/n1c(-c2ccccc2)n[nH]c1=S returned Rce1 inh inactive, PfM18AAP inh 29*, Kir21 inh 0 and FID counter -8.
Screening Nc1sc(-c2ccccc2)n[n+]1Cc1cccc2cccnc12 returned Rce1 inh inactive, PfM18AAP inh 2, Kir21 inh -7* and FID counter 8.
For Cc1ccc2c(c1)sc1nc(=O)ccn12 the results were PfM18AAP inh -9, Kir21 inh -0.47 and FID counter 0.
For COc1ccc(N/C=C2\CCc3ccccc3C2=O)cc1 the results were Rce1 inh inactive, PfM18AAP inh 37*, Kir21 inh -1.9 and FID counter 7.
Screening Cc1cccc(-c2nc(NCCCN(C)C)c3ccccc3n2)c1 returned Rce1 inh inactive, PfM18AAP inh -3, Kir21 inh -0.44 and FID counter 63*.
`COc1cc(CNc2ccc3c(c2)CCC3)cc(OC)c1O` gave Rce1 inh inactive, PfM18AAP inh 38*, Kir21 inh 0.44 and FID counter 4.
Screening C/C=C/c1ccc(OCCCCOc2c(OC)cccc2OC)c(OC)c1 returned Rce1 inh inactive, PfM18AAP inh -5, Kir21 inh 0.68 and FID counter -17.
For CCCCCCCn1c2c(c(=N)c3ccccc31)CCC2 the results were Rce1 inh inactive, PfM18AAP inh -2, Kir21 inh -6.7* and FID counter 13.
Screening O=C1CCCN1CC(O)CS(=O)(=O)c1ccccc1 (configuration not stated) returned Rce1 inh active, PfM18AAP inh -5, Kir21 inh 0.07 and FID counter -2.
`Cc1nnsc1C(=O)NNc1ccc(C(C)C)cc1` gave Rce1 inh inactive, PfM18AAP inh 3, Kir21 inh -0.91 and FID counter -9.
For CCOc1c(C)cnc2c1c(=O)n(Cc1ccc(Cl)cc1)c(=O)n2C the results were Rce1 inh inactive, PfM18AAP inh -2, Kir21 inh 1.6 and FID counter -28.
Screening S=c1[nH]c(-c2ccccc2)cn1/N=C/c1ccc(Br)cc1 returned PfM18AAP inh 19, Kir21 inh -0.57 and FID counter -10.
For O=c1cnnc(N/N=C/c2c[nH]c3ccccc23)[nH]1 the results were Rce1 inh inactive, PfM18AAP inh 29*, Kir21 inh -0.03 and FID counter -3.
For Cn1nc(C(=O)Nc2ccc(S(=O)(=O)N3CCOCC3)cc2)c2ccccc2c1=O the results were Rce1 inh inactive, PfM18AAP inh 5, Kir21 inh 0.01 and FID counter 0.
Screening O=C(COc1ccccc1)Nc1cccc(-c2nc3cc4ccccc4cc3[nH]2)c1 returned Rce1 inh active, PfM18AAP inh 4, Kir21 inh 0.3 and FID counter 12.
CSc1ccc2c(c1)N(CCC1CCCCN1C)c1ccccc1S2 (configuration not stated) was read as Rce1 inh inactive, PfM18AAP inh 2, Kir21 inh -8.2* and FID counter 21.
Screening CN(Cc1ccc(F)cc1)C(=O)c1cccc(OCc2ccccc2)c1 returned Rce1 inh inactive, PfM18AAP inh 1, Kir21 inh -0.09 and FID counter -39.
`NS(=O)(=O)c1ccc(CNC(=O)c2ccc3ccccc3n2)cc1` gave Rce1 inh inactive, PfM18AAP inh -8, Kir21 inh 0.91 and FID counter -7.
Cc1cc(S(=O)(=O)N2CCOCC2)ccc1OCC(=O)N1CCCC1 was read as Rce1 inh inactive, PfM18AAP inh 2, Kir21 inh -0.64 and FID counter -4.
Screening COC(=O)c1cc(S(=O)(=O)N(Cc2ccccc2)C(C)(C)C)c[nH]1 returned Rce1 inh inactive, PfM18AAP inh -25, Kir21 inh -1.9 and FID counter 14.
For CCN1CCc2nc(N)sc2C1 the results were Rce1 inh inactive, PfM18AAP inh 44*, Kir21 inh -0.02 and FID counter -1.
For c1ccc2c3c([nH]c2c1)C(C1CCCCC1)N(Cc1ncc[nH]1)CC3 (configuration not stated) the results were Rce1 inh inactive, PfM18AAP inh -3, Kir21 inh -4.6* and FID counter 4.
`CCN(c1cccc(C)c1)S(=O)(=O)c1ccc(-n2cccn2)cc1` gave Rce1 inh inactive, PfM18AAP inh -3, Kir21 inh 0.57 and FID counter -23.
`CC(OC(=O)Cc1ccc(Cl)cc1)C(=O)NCCC1=CCCCC1` (configuration not stated) gave Rce1 inh inactive, PfM18AAP inh 3, Kir21 inh -1.1 and FID counter -25.
For CCN(C(=O)Nc1cccc(Cl)c1)c1ccccc1 the results were Rce1 inh inactive, PfM18AAP inh -2, Kir21 inh 2.2 and FID counter -9.
COc1ccc(C2CC3(CC(C)(C)NC(SC)=N3)Oc3cc(O)cc(C)c32)cc1 (configuration not stated) was read as Rce1 inh inactive, PfM18AAP inh -8, Kir21 inh -5.3* and FID counter 15.
Screening CCCN(CCO)C1CCN(CCc2ccccc2)CC1 returned Rce1 inh inactive, PfM18AAP inh -4, Kir21 inh 1.9 and FID counter 10.
Screening CN(C(=O)Cn1cccc1C1=NC(c2ccccc2)CO1)c1ccccc1 (configuration not stated) returned PfM18AAP inh 3, Kir21 inh -4.7* and FID counter -25.
`CS(=O)(=O)c1ccc(CNC(=O)C2(C(F)(F)F)CC(CCCO)CCCO2)cc1` (configuration not stated) gave Rce1 inh inactive and Kir21 inh 0.
CCN(CC)CCCN(Cc1cc2cc3c(cc2[nH]c1=O)OCO3)C(=S)NCCCN(C)C was read as Rce1 inh active, PfM18AAP inh 10, Kir21 inh -0.34 and FID counter 24.
For Oc1ccc(Br)cc1-c1ccn[nH]1 the results were Rce1 inh inactive, PfM18AAP inh -3, Kir21 inh -1.9 and FID counter -7.
O=C(Nc1ncn[nH]1)c1cc([N+](=O)[O-])ccc1Cl was read as Rce1 inh inactive, PfM18AAP inh 30*, Kir21 inh 0 and FID counter 1.
For COC(=O)C1=CN(CC2CCCO2)C=C(C(=O)OC)C1c1cccc(O)c1 (configuration not stated) the results were Rce1 inh active, PfM18AAP inh 4, Kir21 inh -0.67 and FID counter -4.
CCc1ccc(CSc2nccn2-c2ccccc2)cc1 was read as Rce1 inh inactive, PfM18AAP inh 0, Kir21 inh -4.9* and FID counter -17.

High-throughput results: PubChem BioAssay, several laboratories
